# Source: PubChem (National Center for Advancing Translational Sciences (NCATS))
# A selection: hits, their analogues and other compounds. The true share with any hit is near 12%.
# Sm TGR block: S. mansoni TGR enzyme inhibition. Potency, µM (series often up to 114 µM), for inactives: at the highest dose activity change, negative = inhibition, actives largely listed as inhibitors. hit rate 3% among 360,000. AID 485364. purified TGR, DTNB reduction, TNB absorbance 405 nm. Q962Y6; active = well fitted inhibition curve with a large enough effect; inconclusive = small, poorly fitted or top-dose-only effect; inactive = no such curve, though single readings can be large or run the other way; note: potency is the fitted concentration of half-maximal effect; % is set by controls: 0 for no effect and ±100 for the full control effect; nearly all actives have a fitted effect of over 60% in size
#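 Kinetic colorimetric format: TGR-catalysed, NADPH-driven DTNB reduction monitored via TNB absorbance. Enzyme dispensed at 20 nM; compound exposure 15 min at room temperature before reaction start.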
# FMDV antiviral: antivirals against foot and mouth disease virus; hit rate 1.2% among 410,000; FMDV antiviral cell-based qHTS; Potency, µM (highest dose often 57.9 µM), without a hit: top-dose activity change, negative = inhibition, actives largely listed as inhibitors; calls by dose curve; tested in HEK293T cells; note: read-out not given here; potency is the fitted concentration of half-maximal effect; % is set by controls: 0 for no effect and ±100 for the full control effect; nearly all actives have a fitted effect of over 45% in size
# Shiga inhibitor: blocks Shiga toxin action in Vero cells. Vero cells, Shiga toxin protein synthesis inhibition reporter. inhibition, % at 38.7 µM. hit rate 9.2% among 290,000; in the data active = inhibition mostly above about 28%, no sharp cut-off; inactive = mostly below about 43%; note: 0% is about no effect
# Cycloheximide cs: counter-screen for Shiga toxin inhibitors: cycloheximide protein synthesis inhibition. cell reporter, cycloheximide protein synthesis inhibition counterscreen. max response, %. hit rate 12% among 300,000; in the data active = max response mostly above about 13%, no sharp cut-off; inactive = mostly below about 14%; note: read at 38.3 µM for the half of the compounds with a filed dose; 0% is about no effect
# Starred values were filed as active, the others as inactive; ? = inconclusive; nt = no result given; [ ] = dose if it differs, or a comment.
SMILES,Sm TGR block,FMDV antiviral,Shiga inhibitor,Cycloheximide cs
O=[N+]([O-])c1ccc2c(c1)nc1n2CCN(c2ccccc2)C1,28µM*,-14%,29*,37*
C=CC[C@@H](CC(=O)N[C@@H](CO)Cc1ccccc1)C(=O)N[C@H](COC(=O)[C@@H](CC=C)CC(=O)OC(C)(C)C)Cc1c[nH]c2ccccc12,nt,35µM*,nt,nt
Cc1ncc2c(c1CNC(=O)c1ccccc1F)CCN(C(=O)c1ccc3c(c1)OCCO3)C2,nt,-8%,nt,nt
CC(C)(C)c1ccc(OCCC(=O)Nc2cccc(S(=O)(=O)N3CCOCC3)c2)cc1,-3%,25µM*,-9,3
CC(C)(C)NC(=O)NCCc1ccccc1,3%,8%,59*,36*
COc1ccccc1C(=O)Nc1ccccc1OCc1cc(=O)n2c(C)csc2n1,-1%,-16%,nt,nt
Cc1ccc(NC(=O)c2c(C)nc(Nc3nc4ccccc4o3)nc2C)cc1,5%,-12%,26,7
Nc1nc(Nc2ccccc2)nc(N2CCOCC2)c1[N+](=O)[O-],1%,-9%,-2,8
O=Nc1ccc(O)c2ncccc12,-33%,?,44*,56*
CCOC(=O)Nc1sc2c(c1C#N)CCC(C)C2 (stereo not drawn),-1%,38%,91*,46*
Cc1ccccc1OCC(=O)Nc1nc2ccccc2[nH]1,-5%,76%,108*,32*
COc1cc(/C=N/N2C(=O)CSC2=S)ccc1O,5.6µM*,0%,-8,9
O=c1c(-c2ccccc2)c[nH]n1-c1cccc([N+](=O)[O-])c1,9%,-27%,77*,22*
O=C(c1n[nH]c2c1CCCC2)N1CCOc2ccc(C(O)C(c3ccccc3)c3ccccc3)cc2C1 (stereo not drawn),nt,-24%,nt,nt
Cc1ccccc1N=Nc1c(C)[nH]n(C(N)=S)c1=O,-6%,10%,67*,20*
COc1cccc(OCCNc2cc(N3CCOCC3)ccc2[N+](=O)[O-])c1,-5%,-1%,22,44*
Cc1cc(C)cc(NC(=O)C2CCCN(S(=O)(=O)c3cccc4nsnc34)C2)c1 (stereo not drawn),16%,-6%,nt,nt
CC(C)[C@H](NC(=O)c1ccccc1)C(=O)OCC(=O)c1ccc2c(c1)NC(=O)CO2,35µM*,-22%,8,5
CCCCOc1ccc(/C=C/C(=O)Nc2ccc([N+](=O)[O-])cc2C)cc1,-2%,0%,10,0
Cc1csc2nc(COC(=O)CNC(=O)c3ccccc3Cl)cc(=O)n12,-1%,0%,nt,nt
Cc1cc(NC(=O)c2cc(C(C)C)on2)no1,4%,25%,67*,48*
CC(C)CCNC(=O)C1CCN(C(=O)N2CCOc3ccc(Cl)cc32)CC1,-13%,-13%,nt,nt
Cc1cc(=O)oc2cc3c(cc12)OCCN3,3%,-15%,11,8
COc1ccc(NC(=O)CSc2ccc(-c3ccco3)nn2)cc1,14µM*,-18%,14,9
O=C(C1=C[C@H](c2ccccc2)C[C@H](OCCCCO)O1)N1CCN(Cc2ccccc2)CC1,0%,-20%,-10,1
SMILES,Sm TGR block,FMDV antiviral,Shiga inhibitor,Cycloheximide cs
O=C(Cn1nc(C(F)(F)F)c2c1CCCC2)Nc1cccc(Cl)c1,33%,?,nt,nt
O=C(O)c1ccccc1SC1CC(=O)N(C2CCCCC2)C1=O (stereo not drawn),4µM*,-13%,33,-3
O=C(O)c1cc(N(Cc2ccccc2O)Cc2ccccc2O)ccc1O,nt,nt,-2,12
Cc1ccc2c(CN(C)Cc3cccc(F)c3)cc(=O)oc2c1,4%,24%,88*,30*
COc1ccc(/C=N/n2c(N)nc(-c3ccccc3)c2-c2ccccc2)cc1,5%,?,86*,31*
CCc1nn2c(=O)cc(COC(=O)Cc3ccccc3)nc2s1,-1%,-14%,nt,nt
O=C(COC(=O)c1ccc(-c2ccc([N+](=O)[O-])cc2)o1)NC(=O)NC1CCCCC1,40µM*,-20%,2,1
CCCCc1c(C)nc2ccc(C(=O)OCC)cc2c1Cl,-18%,5%,-7,6
Cc1ccc(CSc2nc3cccnc3n2Cc2ccc(C(=O)NCc3ccco3)cc2)cc1,-16%,-14%,nt,nt
CO[C@H]1[C@H](NC(=O)c2ccsc2)c2ccccc2C12CCN(Cc1c(O)ccc3ccccc13)CC2,nt,13%,nt,nt
O=C(CCS(=O)(=O)c1ccc(Br)cc1)NC1CCCC1,-8%,12%,-11,-5
CCCCCCCCCCCCCCCC(=O)N[C@@H](COP(=O)(O)O)C(=O)O,nt,12%[6.7 µM],-15,-8
Cc1ccc(OCCn2cnc3ccccc3c2=O)c([N+](=O)[O-])c1,5%,58%,52*,50*
Cc1ccc(-c2nc3sc4c(c3c(=O)n2N)CCCC4)cc1,-18%,-4%,38,59*
